The panel holds about 83,000 compounds, 20% with a hit somewhere; the sample as a whole holds those more often.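 Treatment: one concentration, 48 hours, 96-well format. Scoring: percent growth, with anything below 10 considered active.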 Unmarked numbers belong to inactive results. The source made the active and inactive calls.

Holding throughout (assay): NCI-60 one-dose screen, 48 h (100 = growth as untreated, 0 = no growth, -100 = all killed)
Conditions in all cases: 10 µM unless noted

For assay [1], the system named is SK-MEL-2 melanoma.
Assay [2] relates to EKVX NSCLC.
Assay [3] concerns SN12C renal.
The test system of assay [4] is UO-31 renal.
Assay [5] has as its system TK-10 renal.
The subject of assay [6] is ACHN renal.
Assay [7] concerns CAKI-1 renal.
In assay [8] the test system is A498 renal.
In assay [9] the test system is CCRF-CEM leukemia.
Assay [10] deals with MOLT-4 leukemia.

Regarding `Nc1n[nH]c2cccc(C#Cc3cccc(C(=O)Nc4cc(C(F)(F)F)cc(C(F)(F)F)c4)c3)c12`, the growth in [1] is 72.2%; in assay [2], 92%; in assay [3], 61.1%; in assay [4] it was 42.5%; in [5] it was 109%; in assay [6], 76.3%. Further, the growth in assay [7] was 96.2%; in assay [8], 89.3%; in assay [9] it was 12.1%; in assay [10] it was 35.4%.

For `CC(C)c1ccc(Cc2cnc(NC(=O)c3cc(Br)cs3)s2)cc1`, the growth in [1] was 23.7%; in [2] it was 43.9%; in [3], 49.7%; in [4], 55%; in assay [5] it was 46.7%; in assay [6] it was 41.6%. Moreover, the growth in assay [7] is 31.3%; in assay [8] it was 18.8%; in assay [9], 20%; in [10] it was 43.2%.

Turning to `COc1cc(NS(=O)(=O)c2ccc(-c3cnc(C4CC4)o3)cc2)ccc1F`, the growth is 54.2% in assay [1]; 33% in assay [2]; 41.1% in assay [3]; 37.1% in assay [4]; 43.8% in assay [5]; 37.3% in assay [6]. Further, the growth in assay [7] was 35.4%; in assay [8], -6.34% (active); in [9], 19.5%; in assay [10] it was 31.9%.

On to `O=c1c2cnn(-c3ccccc3)c2n2c(CN3CCOCC3)nnc2n1-c1ccccc1`, for which the growth in [1] is 79.1%; in [2] it was 102%; in [3] it was 104%; in assay [4], 87.6%; in [5], 71.4%; in assay [6], 95.2%. Also, the growth in assay [7] was 92.4%; in [8], 106%; in [9], 96.8%; in assay [10], 100%.

Take `CCCCn1c(=O)[nH]c(N)c([C@@H]2c3c([nH]c(=O)n(CCCC)c3=O)Oc3ccc4ccccc4c32)c1=O`: the growth was 89.2% in assay [1]; 84.5% in assay [2]; 81% in [3]; 3.72% (active) in assay [4]; 73.7% in assay [5]; 2.15% (active) in [6]. Also, the growth was 51.5% in assay [7], 101% in [8], -15.9% (active) in assay [9] and -8.45% (active) in [10].

Regarding `O=C(CN1C(=O)NC2NC(=O)NC21)N/N=C/c1ccccc1[N+](=O)[O-]` (stereo not given), the growth in assay [1] was 114%; in assay [2], 103%; in assay [3], 105%; in [4], 87.8%; in assay [5], 116%; in [6] it was 103%. Further, the growth is 90.1% in [7], 104% in [8], 107% in assay [9] and 103% in assay [10].

Turning to `COc1ccc(C2=C(Br)C(=O)c3nc(C)ccc3C2=O)cc1`, the growth in [1] was 102%; in assay [2] it was 94.4%; in assay [3], 92.8%; in assay [4], 69.9%; in assay [5], 71.7%; in assay [6], 17%. Besides, the growth in assay [7] is 81.2%; in [8] it was 88.7%; in assay [9], 30.1%; in assay [10], 41.4%.

As for `CCOC(=O)c1c2c(n3cccc(F)c13)C(=O)c1ncccc1C2=O`, the growth in assay [1] was 72.4%; in [2], 27.7%; in [3], 25.6%; in assay [4] it was -28.5% (active); in [5], 36.8%; in assay [6], 7% (active). The growth was 14.4% in assay [7], 24% in [8], 67.3% in assay [9] and 69.3% in [10].

On to `COC(CC(F)F)c1cn(S(=O)(=O)c2ccc(C)cc2)c2ccccc12` (stereo not given), for which the growth was 41.3% in assay [1]; 48.3% in assay [2]; 43.3% in assay [3]; 33.8% in [4]; 59.3% in assay [5]; 51% in [6]. Also, the growth in [7] is 37.4%; in assay [8], 42.3%; in assay [9], 11.1%; in [10], 22.3%.

Take `COC(=O)c1c(C)nc(C)c2c1C(=O)C(Br)=C(NCc1ccccc1)C2=O`: the growth was 27.2% in assay [1]; 17% in assay [2]; 8.24% (active) in assay [3]; 46.1% in assay [4]; 86.6% in [5]; 36.9% in assay [6]. Further, the growth in assay [7] was 51.8%; in assay [8] it was 88.6%; in [9] it was 25.5%; in [10], 13.6%.

`CN(C)CC1CCC(CN(C)C)C1=O` (stereo not given): the growth was 96.8% in [1]; 133% in assay [2]; 106% in assay [3]; 85.4% in [4]; 92.1% in assay [5]; 110% in assay [6]. For the same compound, the growth in [7] is 108%; in [8] it was 103%; in assay [9], 27.9%; in [10], 64.4%.

For `O=[N+]([O-])c1cccc(-c2nc3cc4nc5ccccc5[nH]c4cc3n2)c1`, the growth was 93.4% in assay [1]; 99.7% in assay [2]; 108% in [3]; 84.4% in assay [4]; 105% in assay [5]; 103% in assay [6]. Moreover, the growth in [7] was 104%; in assay [8], 92.1%; in assay [9], 111%; in assay [10], 92.9%.

On to `CSc1nc2ccccc2cc1/C=[N+](\[O-])c1ccccc1`, for which the growth in assay [1] is 95.5%; in assay [2], 79.5%; in assay [3], 45.2%; in [4], 42.8%; in assay [5], 98%; in [6], 80%. Besides, the growth in assay [7] was 80.8%; in [8] it was 102%; in [9], 10.5%; in [10] it was 22%.

Turning to `COc1cc(/C=C2/C=C(c3ccccc3)N(CCc3ccc(S(N)(=O)=O)cc3)C2=O)cc(OC)c1OC`, the growth in assay [1] was 104%; in assay [2], 105%; in assay [3], 105%; in assay [4], 87.8%; in assay [5], 96.2%; in assay [6], 103%. Moreover, the growth in assay [7] is 99.1%; in assay [8] it was 86.6%; in assay [9], 91%; in [10], 83.1%.

As to `CN(/C(N)=N/N=C/c1c2ccccc2cc2ccccc12)C1CCCCC1`, the growth in assay [1] was 85.8%; in assay [2], 50.5%; in [3], 54.7%; in assay [4] it was 33.5%; in [5], 59.3%; in [6], 52.7%. Besides, the growth is 46.5% in assay [7], 50.3% in assay [8], 29.1% in assay [9] and 14.2% in [10].

`COc1cc(OCc2cccc(Br)c2C)cc(OC)c1C=O`: the growth in assay [1] is 88%; in [2], 80.8%; in assay [3] it was 77.5%; in assay [4], 71.8%; in assay [5], 45.4%; in assay [6], 90.7%. The growth is 24.2% in assay [7], -88.7% (active) in assay [8], 77% in [9] and 80.2% in [10].

Regarding `CC(C)(C)CC(C)(C)NC(=O)Nc1ncccc1OCc1ccccc1`, the growth in assay [1] was 83.5%; in [2] it was 93.3%; in assay [3], 89.5%; in assay [4], 73.9%; in assay [5], 96.3%; in assay [6], 94.4%. In addition, the growth in assay [7] was 80.2%; in assay [8], 92.7%; in [9], 94.2%; in [10] it was 89.1%.

Consider `O=C(Nn1c2c(sc1=NC1CC1)C(=O)c1ccccc1C2=O)c1cc2ccc1CCc1ccc(cc1)CC2`, for which the growth was 49.5% in assay [1]; 67.5% in assay [2]; 30.9% in [3]; 21.5% in assay [4]; 115% in [5]; 25.6% in [6]. For the same compound, the growth in assay [7] was 30.8%; in assay [8], 89.4%; in [9], 22.6%; in assay [10] it was 8.53% (active).

Take `COc1ccc(NC2=C(I)C(=O)c3ncccc3C2=O)cc1`: the growth in assay [1] is 29.1%; in [2], 64.8%; in [3] it was -96.4% (active); in assay [4], -92.6% (active); in [5], 51.1%; in [6], -12.7% (active). The growth is 24.1% in [7], 65.3% in [8], 11% in assay [9] and -31.7% (active) in assay [10].

`O=C(Nc1cccc2ccccc12)NC1CC1`: the growth in assay [1] is 121%; in assay [2] it was 109%; in assay [3] it was 106%; in assay [4], 88%; in [5], 117%; in assay [6], 101%. The growth in assay [7] is 96.5%; in assay [8], 112%; in [9], 97.5%; in assay [10] it was 92.6%.

Turning to `O=S(=O)(NCCCNc1nccc(-c2c(-c3ccc(F)c(O)c3)nc3occn23)n1)c1ccc(Cl)cc1`, the growth in [1] is 25.6%; in assay [2] it was 65.6%; in assay [3], 59.5%; in [4], 36.4%; in assay [5], 103%; in assay [6], 56.3%. The growth was 41.7% in assay [7], 84.9% in assay [8], 47.9% in assay [9] and 48.9% in assay [10].

As for `O=C(NNC(=O)c1ccc(NC(=O)c2ccccn2)cc1)Nc1ccc([N+](=O)[O-])cc1`, the growth in [1] is 106%; in assay [2] it was 102%; in assay [3], 96.6%; in assay [4], 75.8%; in [5], 101%; in assay [6] it was 95.5%. The growth in assay [7] is 91.6%; in [8] it was 104%; in assay [9], 103%; in [10], 103%.

For `N#Cc1c(-c2ccc(Cl)cc2)c(C#N)c2c(C#N)c(N)nn2c1N`, the growth in assay [1] was 93.1%; in assay [2], 68.3%; in [3], 87.8%; in assay [4] it was 67.1%; in [5] it was 83.8%; in assay [6] it was 87.7%. The growth in assay [7] was 71.6%; in [8], 78.2%; in assay [9], 73.9%; in assay [10] it was 79.4%.

For the compound `CC(C)=CCC[C@](C)(O)[C@H]1CC[C@]2(C)[C@@H]1CC[C@@H]1[C@@]3(C)C/C(=C/c4ccco4)C(=O)C(C)(C)[C@@H]3CC[C@]12C`, the growth in [1] is 109%; in assay [2], 101%; in assay [3], 97%; in assay [4], 88.7%; in [5], 103%; in assay [6], 102%. Also, the growth in assay [7] is 90.7%; in assay [8], 86.3%; in assay [9], 101%; in assay [10], 104%.

Take `COc1ccc(C(=O)Nc2cccc(-c3cc(=O)c4c(OC)c(OC)c(OC)cc4o3)c2)cc1`: the growth in assay [1] was 61.3%; in assay [2] it was 77.3%; in assay [3], 50%; in [4], 26.5%; in assay [5], 76.7%; in assay [6], 47%. Besides, the growth was 57.4% in [7], 69.3% in assay [8], 27.5% in assay [9] and 23.3% in [10].

Values taken from PubChem BioAssay (NCI).
